Assay outcomes from PubChem BioAssay.
Sampled rows, rich in hits. Any-hit rate of the full collection: about 10%.
IMPase cell inh = cell-permeable inhibitors of inositol monophosphatase (IMPase); 120,000 tested, under 10 active; CHO-M1 cells, IP1 accumulation, HTRF TR-FRET ratio; AID 901; inhibition (IP1 accumulation), % at 46.1 µM; active means well fitted curve in the direction sought with a large enough effect in the signal ratio, not every such curve was filed as active; inconclusive means small, poorly fitted or top-dose-only effect, or a change in a side signal; inactive means no such curve, though single readings can be large or run the other way; the % refers to the signal ratio;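 further: cells stimulated with carbachol in lithium chloride buffer; plate controls were DMSO basal wells for no effect and reference inhibitor wells for full effect; higher means more IMPase inhibition seen as more IP1 and lower FRET ratio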
Target sequence (P97697 whole entry, looked up): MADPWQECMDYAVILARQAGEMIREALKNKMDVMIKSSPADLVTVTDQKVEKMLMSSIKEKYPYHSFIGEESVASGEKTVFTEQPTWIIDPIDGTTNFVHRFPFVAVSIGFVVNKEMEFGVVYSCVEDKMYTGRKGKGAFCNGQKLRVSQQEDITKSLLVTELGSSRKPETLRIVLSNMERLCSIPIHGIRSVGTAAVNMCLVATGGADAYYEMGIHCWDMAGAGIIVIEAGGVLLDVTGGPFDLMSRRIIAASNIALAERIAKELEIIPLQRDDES
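Carbachol-driven Gq signalling in CHO-M1 cells (2000/well) generates IP1. Compounds that block IMPase raise IP1 and so reduce the FRET signal from Eu-anti-IP1 and d2-IP1 after a 10 min room-temperature lysis.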
HPGD inh = inhibitors of human 15-hydroxyprostaglandin dehydrogenase (HPGD); purified HPGD, NADH fluorescence kinetic, PGE2 substrate; Potency, µM, for the others: at the top dose activity change, negative = inhibition, most hits filed as inhibitors; 150,000 tested, 4.3% active; AID 894; further: potency means the concentration at half of the fitted maximal effect
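NADH formation kinetics: reaction with 30 uM PGE2 and 1 mM NAD+ (final), 20 nM enzyme, Tris-HCl pH 8 with Tween 20, after 15 min compound preincubation at room temperature. Fluorescence change, last versus first of five reads.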
Luc counter = Kinase-Glo luciferase inhibition (counter-screen). AID 1379. Kinase-Glo luciferase, ATP luminescence, 8 min. Potency, µM (titrated, usually from 38.3 µM), inactives show at the top dose activity change, negative = inhibition, actives largely listed as inhibitors. Q27757. 200,000 tested, 0.28% active; active means well fitted inhibition curve with a large enough effect; inconclusive means small, poorly fitted or top-dose-only effect; further: potency means the concentration at half of the fitted maximal effect; nearly all actives have a fitted effect of over 60% in size
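Compounds were added to a substrate mix at pH 7.2 (50 mM imidazole, 10 uM ATP, within the enzyme's linear range), followed by Kinase-Glo detection reagent; luminescence was measured after 8 minutes at ambient temperature.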
PNC inhibitor = inhibitors of perinucleolar compartment assembly | activity change (PNC), negative = inhibition, % at 10 µM | PC3M PTB-GFP, PNC prevalence imaging, 16 h; hits give low values | 140,000 tested, 3.1% active;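 active means readout at or below -70, meaning at least 70% loss of cells showing the perinucleolar compartment, a nuclear body marking cancer cells; inconclusive means readout between -30 and a set limit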;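 further: plate controls were DMSO wells for no effect and camptothecin positive control wells for full effect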
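Read-out is percentage of cells bearing a perinucleolar compartment, from automated 20x imaging of fixed, Hoechst-stained PC3M PTB-GFP cells. Cells were seeded 4 h, then exposed 16 h to compound (23 nl of library stock) in duplicate plates.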
ALDH1A1 inh = blocks purified human ALDH1A1 activity. Potency, µM (doses to about 75.3 µM), inactives show at the highest dose activity, negative = inhibition, most hits filed as inhibitors. 220,000 tested, 7.3% active. Purified ALDH1A1, NADH fluorescence, propionaldehyde substrate. P00352;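 further: potency means the concentration at half of the fitted maximal effect; plate controls were no enzyme wells and a reference inhibitor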
Target sequence (P00352 whole entry, looked up): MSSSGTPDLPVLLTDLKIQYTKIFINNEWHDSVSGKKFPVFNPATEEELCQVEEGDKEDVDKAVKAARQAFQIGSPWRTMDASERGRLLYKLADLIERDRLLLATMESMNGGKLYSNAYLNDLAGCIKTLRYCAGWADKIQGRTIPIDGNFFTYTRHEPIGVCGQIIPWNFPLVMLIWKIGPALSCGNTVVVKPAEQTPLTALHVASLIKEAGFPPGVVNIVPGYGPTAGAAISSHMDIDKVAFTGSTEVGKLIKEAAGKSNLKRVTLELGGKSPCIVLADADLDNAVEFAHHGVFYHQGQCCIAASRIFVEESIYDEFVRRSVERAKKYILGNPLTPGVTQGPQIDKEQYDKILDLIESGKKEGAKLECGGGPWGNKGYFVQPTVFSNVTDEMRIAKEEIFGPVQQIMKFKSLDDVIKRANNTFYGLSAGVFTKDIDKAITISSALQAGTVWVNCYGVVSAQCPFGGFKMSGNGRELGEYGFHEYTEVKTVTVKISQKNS
LMNA splice mod = changes lamin A minigene splicing in HeLa cells; 200,000 tested, 0.01% active; AID 1487; HeLa LMNA splicing GFP/RFP minigene ratio, 48 h; Potency, µM (series often up to 46.1 µM), inactives show at the top dose ratio change, negative = inhibition, hits mostly inhibitors; active means well fitted inhibition curve with a large enough effect in the signal ratio, with a control signal flat, not every such curve was filed as active; inconclusive means small, poorly fitted or top-dose-only effect, or effect the other way, or a change in a side signal; the % refers to the signal ratio; further: potency means the concentration at half of the fitted maximal effect
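S3 HeLa stable clones carrying a lamin A-EGFP splicing minigene plus DsRed2 were seeded at 600 cells/well in Opti-MEM with 2% FBS, pin-dosed and incubated 48 h at 37°C. Acumen cytometry (488 nm) gave the GFP/RFP total-intensity ratio.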
Numbers without * were called inactive; u = inconclusive; x = no result shown; ! = not confirmed by another sample; [ ] = dose if it differs, or a comment. Unless noted, the call rests on the fitted dose curve; in most records, active means well fitted inhibition curve with a large enough effect (not every such curve was filed as active); inconclusive means small, poorly fitted or top-dose-only effect, or another doubt; inactive means no such curve, though single readings can be large or run the other way. Unless noted, on the % scale 0 is the no-effect control and ±100 the full control effect.

SMILES | IMPase cell inh | HPGD inh | Luc counter | PNC inhibitor | ALDH1A1 inh | LMNA splice mod
COc1ccc(C(=O)NCc2nnc(SCC(=O)Nc3cccc(F)c3)o2)cc1 | x | x | 7% | x | 9.5µM* | x
O=C(O)Cn1cnc2scc(-c3cccs3)c2c1=O | -14 | -22% | -2% | 9 | -3% | 3%
Cc1nnc(SCCn2c(N3CCN(C)CC3)nc3c2c(=O)[nH]c(=O)n3C)s1 | 6 | -6% | -1% | -11 | 9% | 5%
CC(=O)c1cnc2cc(-c3ccc(C)cc3)nn2c1C | 0 | u | 0% | -100* | u | -3%
COc1ccc(S(=O)(=O)N2CCC(C(=O)Nc3ccc(Oc4ccccc4)cc3)CC2)cc1OC | -7 | x | x | x | x | x
Cc1ccc(N2CC(NC(=O)CCCc3ccccc3)CC2=O)cc1 (centres undefined) | x | x | x | x | x | -1%[46 µM]
CCOC(=O)C1(CCOc2ccccc2)CCN(Cc2ccc(NC(C)=O)cc2)CC1 | x | x | -1% | x | 9% | -12%[46 µM]
CCOc1ccc(CN2CCN(S(=O)(=O)c3ccc(Cl)cc3)CC2)cc1 | -4 | x | x | x | x | x
CC1=NN=C(c2ccccc2)C(c2c[nH]c3ccccc23)N1O (centres undefined) | x | -5% | -1% | -114* | 0% | -2%
O=C(Nc1cccc(Cl)c1)c1cc(S(=O)(=O)N2CCCc3ccccc32)ccc1F | x | x | x | x | x | 6%[46 µM]
CCOC(=O)CSc1nc2sc3c(c2c(=O)n1CC)CCCC3 | 3 | x | x | x | x | x
COc1ccc(Nc2nc(Nc3ccc(OC)cc3OC)nc(N3CCOCC3)n2)c(OC)c1 | 1 | x | x | x | x | x
Cc1sc(NC(=O)c2cc(-c3ccccc3)nc3ccccc23)c(C(N)=O)c1C | -8 | -9% | 1% | u | 8% | u
CCCCn1c(=O)c2[nH]c(C34CC5CC(CC3C5)C4)nc2n(CCCO)c1=O | x | -6% | -4%[39.9 µM] | x | -15% | x
CCCc1cc(=O)[nH]c(SCc2cc(Cl)ccc2OC(F)F)n1 | 7 | 14µM* | 1% | 21 | -1% | 5%
Cc1ccc(-n2c(=S)[nH]c3nc4c(cc3c2=O)COC(C)(C)C4)cc1 | x | -1% | 0% | -20 | u | -1%
Fc1ccccc1CSc1nc2ncccc2[nH]1 | -2 | 18µM* | -9% | 49 | 22µM* | 15%
CCCCCCCCCCCC1=C(O)C(=O)C=C(O)C1=O | 25 | 14µM*! | 0% | x | 24µM* | x
CC/C(=N/NC(=O)c1ccccc1)c1ccc(OCCN2CCOCC2)cc1 | x | -23% | -6% | -12 | 10µM* | 4%
Cc1ccc(NCc2nnc(SCC(=O)Nc3ncc(C)s3)n2CC2CCCO2)c(C)c1 (centres undefined) | 7 | -12% | -6% | -16 | 4.5µM* | u
Cc1ccc(NC(=O)CSc2nc3ccccc3c3nc4ccccc4n23)cc1 | -19 | -15% | -10% | -108* | -6% | u
C=C(C)CSc1nc2sc3c(c2c(=O)n1Cc1ccccc1)CC(C)(CC)OC3 (centres undefined) | -16 | x | x | x | x | x
COCCCNC(=O)CN(c1ccc(Cl)c(Cl)c1)S(C)(=O)=O | 1 | -6% | 1% | u | 7% | u
COc1ccc(C(=O)N[C@H](C(=O)OCc2cc(=O)oc3cc(C)ccc23)C(C)C)cc1 | x | -27% | -2% | -28 | 11µM* | -9%
CCOc1ccc2nc(Cl)c(C3CC(c4ccc(C)cc4)=NN3C(=O)CCC(=O)O)cc2c1 (centres undefined) | -18 | x | x | x | x | x
SMILES | IMPase cell inh | HPGD inh | Luc counter | PNC inhibitor | ALDH1A1 inh | LMNA splice mod
Cc1scc(-c2n[nH]c(=S)n2C(C)c2ccccc2)c1C (centres undefined) | x | 25µM* | 0% | -14 | u | u
CCOC(=O)N1CCN(C(=O)c2ccccc2CCc2ccccc2)CC1 | 8 | -6% | 1% | u | 6.3µM* | 14%
Cc1ccc(Cn2c3ccccc3c3cn[nH]c(=O)c32)cc1 | 5 | -18% | 2% | -108* | u | 1%
O=C1N=C(N2CCCC2)S/C1=C\c1ccccc1 | u | -18% | -1% | -10 | u | -9%
CCn1c(SCC(=O)Nc2nonc2C)nnc1-c1ccco1 | -7 | u | -5% | -9 | 14µM* | 1%
CCCOc1ccc(N2C(=O)CC(N3CCN(CCN=CC4=C(O)CC(C)(C)CC4=O)CC3)C2=O)cc1 (centres undefined) | x | x | 2% | x | u | x
Cc1cc(C)nc(NS(=O)(=O)c2ccc(NC(=O)COc3ccc(C(C)(C)C)cc3)cc2)n1 | -3 | x | x | x | x | x
CNc1ncncc1-c1ccccc1OC | x | -16% | -5% | x | u | 9%
COc1cc(/C=N/NS(=O)(=O)c2ccc(C)c([N+](=O)[O-])c2)ccc1O | x | x | 5% | x | 13µM* | -4%[46 µM]
c1ccc(Cn2ccnc2SCc2nnc(-c3ccccc3)o2)cc1 | 2 | 25µM* | 0% | 14 | -11% | u
CCOC(=O)N1CCC(NC(=O)CCCN2C(=O)CSc3ncccc32)CC1 | 23 | 2% | 9% | u | -7% | u
COc1cc(O)c(C(=O)c2ccccc2)cc1O | x | 4.5µM* | 0% | x | -12% | u
O=C(NCc1cccc(F)c1)c1ccc2nc(CCc3ccccc3)oc2c1 | x | x | x | x | x | -1%[46 µM]
CCOc1ccc(N2CC(NC(=O)c3ccc(S(=O)(=O)N4CCCC4)cc3)CC2=O)cc1 (centres undefined) | x | x | x | x | x | 9%[46 µM]
N#C/C(=C\c1ccccc1)c1nc(-c2cc3c(ccc4ccccc43)oc2=O)cs1 | -8 | x | x | x | x | x
CCN(C(=O)COC(=O)CNC(=O)c1ccc(C)c(C)c1)C1CCS(=O)(=O)C1 (centres undefined) | x | -12% | -5% | -121* | 25µM* | -8%
COc1ccc(CCn2c(=S)[nH]c3cc(C(=O)NCc4ccco4)ccc3c2=O)cc1OC | 5 | u | 5% | 20 | 0.05µM* | 9%
COCCn1c(=O)c(-c2cccs2)nc2cnc(OCc3ccccc3)nc21 | x | u | -4% | x | u | x
O=C1c2ccccc2C(Nc2ccc(S(=O)(=O)N3CCCCC3)cc2)N1c1ccccn1 (centres undefined) | -18 | -8% | -1% | 15 | 5µM* | 7%
O=C(Cn1c(=O)oc2cc(S(=O)(=O)N3CCCC3)ccc21)NCc1ccccn1 | 5 | -6% | 2% | u | 18µM* | -8%
Cc1cccc(NC(=O)/C(C#N)=C\c2cccnc2)c1 | -12 | -13% | 1% | 2 | 10% | -15%
Cc1nn2c([nH]c(=O)c3ccccc32)c1C=O | -6 | 16µM* | -4% | 36 | -1% | 16%
O=S(=O)(Nc1ccc(Cl)cc1)c1ccc(N2CCOCC2)c(NC(=S)NC2CC2)c1 | x | x | -1% | x | 8.9µM* | -3%[46 µM]
Cc1nnc(N(C)C(=O)Cc2ccc3c(c2)OCO3)s1 | -5 | -17% | -1% | -100* | -5% | -10%
Cc1ccccc1NC1=CC(=O)CC(C)(C)C1 | 4 | -26% | -5% | 5 | -1% | -10%
COc1ccc(C)cc1NC(=O)c1ccc2nc(Cc3ccccc3)oc2c1 | x | x | x | x | x | -22%[46 µM]
COc1ccc(-c2nc(C#N)c(NCCc3ccccc3)o2)cc1 | 12 | u | 0% | -100* | u | -11%
